In the supplement of paper PMC13380429:

System: Vero E6 infected with SARS-CoV-2
Assay: inhibition of SARS-CoV-2 cytopathic effect; higher = more antiviral protection, active = above 15
Settings: 48 h

Measured: inhibition of SARS-CoV-2 cytopathic effect

C=C1c2cccc(O)c2C(=O)C2=C(O)[C@]3(O)C(=O)C(C(N)=O)=C(O)[C@@H](N(C)C)[C@@H]3[C@@H](O)[C@H]12 [methacycline]
inactive: 1 nM 1.27% | 8.33 nM -0.1% | 100 nM 1.49% | 833.33 nM 0.36% | 10000 nM 2.34%

COc1cccc(OC)c1-c1ccc(C[C@H](NC(=O)c2c(Cl)cccc2Cl)C(=O)O)cc1
inactive: 1 nM 0.68% | 8.33 nM 2% | 100 nM 0.48% | 833.33 nM 1.89% | 10000 nM 1.23%

C[C@@H]1C[C@@H]([C@H](O)CC2CC(=O)NC(=O)C2)C(=O)[C@@H](C)C1 [cycloheximide]
inactive: 1 nM 2.12% | 8.33 nM 2.86% | 100 nM 6.34%
active: 833.33 nM 27.6% | 10000 nM 17.4%

CCN(CCO)CCCOc1ccc2c(Nc3cc(CC(=O)Nc4cccc(F)c4)[nH]n3)ncnc2c1 [barasertib-HQPA]
inactive: 1 nM -1.93% | 8.33 nM -0.82% | 100 nM -3.04% | 833.33 nM -4.18% | 10000 nM -5.49%

CCC(=O)c1cc(-c2ccc(Cl)cc2)n(-c2ccc(S(N)(=O)=O)cc2)c1C
inactive: 1 nM -0.96% | 8.33 nM -3.03% | 100 nM 0.71% | 833.33 nM -1.12% | 10000 nM 3.3%

Nc1nc(=O)n([C@@H]2CS[C@H](CO)O2)cc1F [emtricitabine]
inactive: 1 nM -0.33% | 8.33 nM -2.03% | 100 nM 4.2% | 833.33 nM -0.69% | 10000 nM -0.34%

Cc1nc[nH]c1CCN [4-methylhistamine]
inactive: 1 nM -0.91% | 8.33 nM -0.74% | 100 nM -0.39% | 833.33 nM -2.08% | 10000 nM 0%
